Bioassay records from PubChem BioAssay.
Hits are enriched below; roughly 19% of the tested compounds scored in any of these assays.
Pf growth 96h: inhibits malaria parasite growth, 96 h; actives 6.9% (n = 320,000); Potency, µM (top dose mostly 28.7 µM), most hits filed as inhibitors; P. falciparum luciferase reporter growth, 96 h; AID 504834
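Two-generation exposure (96 h) targets delayed-death phenotype. Reporter parasites carrying integrated firefly luciferase, in red cells at 2% hematocrit and 0.05% parasitemia final, kept at 37 C, 5% CO2; luminescence loss indicates inhibition.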
SARS PLpro yeast: SARS-CoV PLP inhibition in yeast; S. cerevisiae expressing SARS-CoV PLpro, growth rescue; Potency, µM (series often up to 32.9 µM), usual class: activators; actives 0.19% (n = 330,000); calls by dose curve; note: nearly all actives have a fitted effect of over 55% in size
AMA1-RON2 inh: disrupts binding of P. falciparum AMA1 to RON2; AlphaScreen AMA1-biotinylated RON2 peptide binding; Potency, µM (series often up to 58.2 µM), most hits filed as inhibitors; actives 0.2% (n = 360,000); note: nearly all actives have a fitted effect of over 45% in size
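AMA1 (3D7) with his tag at 25 nM final met compounds first, then biotinylated RON2 peptide at 25 nM; detection used donor plus acceptor beads, 10 µg/mL apiece, read by AlphaScreen after 30 min at room temperature.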
Cycloheximide cs: affects cycloheximide protein synthesis inhibition readout, counter-screen | cell reporter, cycloheximide protein synthesis inhibition counterscreen | max response, % | actives 12% (n = 300,000); in the data active = max response mostly above about 13%, no sharp cut-off; inactive = mostly below about 14%; note: read at 38.3 µM for the half of the compounds with a filed dose
Pf growth 48h: inhibits P. falciparum growth in the first generation, 48 h | AID 504832 | actives 5.9% (n = 310,000) | P. falciparum luciferase growth in erythrocytes, 48 h | Potency, µM (top dose mostly 28.7 µM), usual class: inhibitors
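Luciferase-expressing parasites in RBCs, 2% Hct / 0.1% parasitemia final; RPMI 1640 + 0.5% Albumax; 37 C, 5% CO2, one generation; luminescence read-out, lower signal = inhibition.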
Shiga inhibitor: Shiga toxin inhibition; Vero cells, Shiga toxin protein synthesis inhibition reporter; inhibition, % at 38.7 µM; actives 9.2% (n = 290,000); AID 2315; in the data active = inhibition mostly above about 28%, no sharp cut-off; inactive = mostly below about 43%
Of the large screens only hits and unclear results are named; the others gave an inactive call. Unless noted, calls come from the whole dose curve; as a rule, active = well fitted curve in the direction sought with a large enough effect; inconclusive = small, poorly fitted or top-dose-only effect, or another doubt; inactive = no such curve, though single readings can be large; an effect the other way counts as inactive or inconclusive.

COc1ccc(CCNC(=O)C(=O)NCc2ccc(Cl)cc2)cc1OC	none
O=C(NN=C1CCCCCCCCCCC1)c1cccnc1	none
Nc1ncnc(Nc2ccc(F)c(Cl)c2)n1	Cycloheximide cs 19, Shiga inhibitor 57
COc1ccc(CCNS(=O)(=O)c2ccc3c(c2)CCCC3)cc1OC	none (no result: Pf growth 96h, Cycloheximide cs, Pf growth 48h, Shiga inhibitor)
CCCNC(=O)c1ccc(N2CCC3(CC2)CC(c2ccccc2)=NO3)c(NC(=O)c2cccc(C)c2)c1	Pf growth 96h 1.9µM, Pf growth 48h 8.3µM
O=C(OCc1ccc([N+](=O)[O-])cc1)c1cc(=O)c2ccccc2o1	Cycloheximide cs 9.7
CCO[C@H]1OC(C(=O)N2CCOCC2)=C[C@@H](C)[C@@H]1CCCO	none
CCCn1nc(C(=O)Nc2nc3ccccc3[nH]2)c2ccccc2c1=O	Pf growth 96h inconclusive, Pf growth 48h 14.7µM
O=C(c1ccc2c(c1)OCO2)C1CCCN(C(=O)Nc2ccc(F)cc2F)C1 (stereo not drawn)	Pf growth 96h inconclusive, Cycloheximide cs 18
CC1(C(=O)Nc2ccc3c(c2)OCCO3)CN(S(C)(=O)=O)CC(=O)N1CCCn1ccnc1 (stereo not drawn)	none (no result: Pf growth 96h, SARS PLpro yeast, Cycloheximide cs, Pf growth 48h, Shiga inhibitor)
CCOc1ccccc1N1CC(C(=O)Nc2cc(S(C)(=O)=O)ccc2Cl)CC1=O (stereo not drawn)	none (no result: Cycloheximide cs, Shiga inhibitor)
O=C(CP(=O)(c1ccccc1)c1ccccc1)Nn1cnnc1	Cycloheximide cs 49, Shiga inhibitor 99
O=C(c1c(Cl)nc2sccn12)N(C(=O)c1c(Cl)nc2sccn12)c1ccc(Cl)cn1	Cycloheximide cs 79.7, Shiga inhibitor 187.3 (no result: Pf growth 48h)
CC(=O)c1ccc(NC(=O)C(C)Sc2ccccn2)cc1 (stereo not drawn)	Pf growth 96h inconclusive, Cycloheximide cs 34, Shiga inhibitor 77
Cc1cc(C)n2nc(SCC3COc4ccccc4O3)nc2n1 (stereo not drawn)	Cycloheximide cs 51.3, Shiga inhibitor 88.7
COc1ccc(NC(=O)C/C(C)=N/NC(=O)c2cccs2)c([N+](=O)[O-])c1	Pf growth 96h inconclusive, Cycloheximide cs 61, Shiga inhibitor 120
Cc1cccc(NC(=O)c2cc3cc([N+](=O)[O-])ccc3s2)n1	Cycloheximide cs 18.5
CCCNC(=O)c1ccc(N2CCC3(CC2)CC(c2ccccc2)=NO3)c(NC(=O)c2ccc(Br)cc2)c1	Pf growth 96h 1.9µM, Pf growth 48h inconclusive
COc1ccc(C)cc1-n1nnnc1SCC(=O)NC1CCS(=O)(=O)C1 (stereo not drawn)	Pf growth 48h inconclusive (no result: Cycloheximide cs, Shiga inhibitor)
Clc1ccc(-n2nnnc2-c2cnc3ccc(Cl)cc3c2-c2ccccc2)cc1	Pf growth 96h 12µM, Pf growth 48h 13µM
C/C(=N\NC(=O)c1ccco1)c1cc2ccccc2o1	Cycloheximide cs 58, Shiga inhibitor 95
COc1ccc(C(=O)N/N=C/c2c[nH]c3ccccc23)cc1	Cycloheximide cs 31, Shiga inhibitor 69
O=C(Nc1ccc(N=Nc2ccccc2)cc1)c1cccc(Cl)c1	none
COc1ccc(/C(N)=N/OC(=O)CCCc2ccccc2)cc1OC	Cycloheximide cs 26.7
O=C(COC(=O)COc1ccccc1[N+](=O)[O-])Nc1cccc(Br)c1	Cycloheximide cs 15
COc1ccc(NC(=O)c2sccc2C)c([N+](=O)[O-])c1	Cycloheximide cs 32
N#CCC(=O)Nc1ccc(C(=O)NCC(c2ccco2)N2CCCCC2)cc1 (stereo not drawn)	Pf growth 96h inconclusive, Pf growth 48h inconclusive
Cc1c(-c2ccccc2)oc2c(C(=O)N3CCN(c4ccccc4F)CC3)cccc2c1=O	none
CN(c1ccccc1)S(=O)(=O)c1cccc(NC(=O)c2ccc(=O)[nH]n2)c1	none (no result: Pf growth 96h, Cycloheximide cs, Pf growth 48h, Shiga inhibitor)
C/C(=N\NC(=O)c1ccco1)c1ccc(-c2ccccc2)cc1	Pf growth 96h inconclusive, Cycloheximide cs 23, Pf growth 48h inconclusive, Shiga inhibitor 108
Cc1nn(C)c(C)c1CNC(=O)Nc1cccc(Cl)c1	Pf growth 96h inconclusive, Cycloheximide cs 56.9, Shiga inhibitor 113.6
Cc1ccc(-c2nc(CN3CCN(C(=O)C4CCCO4)CC3)cs2)cc1 (stereo not drawn)	Cycloheximide cs 14
O=C(COC(=O)/C=C/c1cccc(F)c1)Nc1ccc(Cl)cn1	none
Cc1cc2oc(=O)c(CC(=O)NCCCN(C)C)c(C)c2c2occ(C(C)(C)C)c12	Pf growth 96h 1.85µM, Pf growth 48h 2.62µM
COC(=O)CCCNC(=O)c1ccc2[nH]c(C)c(C)c2c1	none
O=c1c2c(-c3ccco3)csc2nc(SCc2cn3cccnc3n2)n1-c1ccccc1	Pf growth 96h 9.3µM, AMA1-RON2 inh 16µM, Pf growth 48h 7.4µM
COc1ccc(C(=O)Nn2c(SCC(=O)c3ccccc3)nc3ccccc3c2=O)cc1	Cycloheximide cs 38
O=C(Nc1cnn(Cc2ccccc2)c1)c1cc2nc(-c3ccco3)cc(C(F)(F)F)n2n1	Pf growth 96h 11.7µM, Pf growth 48h inconclusive
C#CCOc1ccccc1CNc1ccccc1	none
CCOc1ccc(/C=N/NC(=O)c2nnn(-c3nonc3N)c2-c2ccc(OCC)cc2)cc1	none
CCc1nnc(NC(=O)C2CSC3(C)CCC(=O)N23)s1 (stereo not drawn)	none (no result: Cycloheximide cs, Shiga inhibitor)
CC(C)(C)NC(=O)CN1CCC(O)(c2ccc3c(c2)OCO3)CC1	none
Cc1ccc(NC(=S)N(CCC(C)C)C(C)c2ccncc2)c(Cl)c1 (stereo not drawn)	Pf growth 96h inconclusive, Cycloheximide cs 23, Pf growth 48h inconclusive
C=CCn1c(Oc2ccc(C=O)cc2OCC)nc2c1c(=O)n(C)c(=O)n2C	none
Cc1ccc(-c2nc3c(c(=O)[nH]c(=O)n3Cc3ccccc3)n2C)o1	none
COc1ccc2c(c1)c(/C=N/Nc1ccc(C(=O)O)cc1)c(C)n2C	Cycloheximide cs 43, Shiga inhibitor 70
COc1ccc(NC(=O)c2cc(Cl)ccc2Cl)c([N+](=O)[O-])c1	Pf growth 96h inconclusive
CCc1cc(C(=O)NNC(=S)NCC2CCCO2)cs1 (stereo not drawn)	none
O=C(Nc1nc2ccccc2[nH]1)c1ccccc1O	Cycloheximide cs 36.8, Shiga inhibitor 97.2
CCOc1cc(CN2CCCC(N3CCN(c4ccc(F)cc4)CC3)C2)ccc1OC (stereo not drawn)	Pf growth 48h 1.04µM
Cc1ccc(NC(=O)CSc2nnc(-c3ccccn3)n2N)c(Br)c1	AMA1-RON2 inh inconclusive
O=C(COC(=O)Cn1cc(C(F)(F)F)ccc1=O)Nc1ccc(Br)cc1F	none (no result: Cycloheximide cs, Shiga inhibitor)
CC(C)(C)Cc1nnc(NC(=O)CCc2ccccc2)s1	Cycloheximide cs 12.6
CCOC(=O)C1CCN(C/C=C/c2ccccc2[N+](=O)[O-])CC1	none
Cc1ccccc1Cn1nc(C)c(NC(=O)c2cc3nc(-c4ccco4)cc(C(F)(F)F)n3n2)c1C	Pf growth 48h 13.1µM (no result: Pf growth 96h)
CCSC1=N/C(=C\c2cccnc2)C(=O)N1c1ccccc1	Pf growth 96h inconclusive
CCOC(=O)c1c(Nc2ccccc2OCCOC)n[nH]c1C	Pf growth 96h 9.3µM, Pf growth 48h inconclusive
CCOc1ccc(C(F)(F)F)cc1NC(=O)COc1ccc(C(F)(F)F)cc1[N+](=O)[O-]	Pf growth 96h inconclusive
CCOc1ccc(C(=O)NCc2ccco2)cc1Cl	Pf growth 96h inconclusive, Pf growth 48h inconclusive
